# Assay outcomes (PubChem BioAssay)
# Most compounds without a hit are left out; they make up all but 2.5% or so of the library.
# Cruzain Triton: blocks cruzain activity in presence of Triton detergent | P25779 | purified cruzain, Z-FR-AMC fluorescence, 0.01% Triton | Potency, µM, usual class: inhibitors | hit rate 0.43% among 200,000 | AID 1478; further: nearly all actives have a fitted effect of over 40% in size
# Target sequence (P25779 123-467 limits assumed): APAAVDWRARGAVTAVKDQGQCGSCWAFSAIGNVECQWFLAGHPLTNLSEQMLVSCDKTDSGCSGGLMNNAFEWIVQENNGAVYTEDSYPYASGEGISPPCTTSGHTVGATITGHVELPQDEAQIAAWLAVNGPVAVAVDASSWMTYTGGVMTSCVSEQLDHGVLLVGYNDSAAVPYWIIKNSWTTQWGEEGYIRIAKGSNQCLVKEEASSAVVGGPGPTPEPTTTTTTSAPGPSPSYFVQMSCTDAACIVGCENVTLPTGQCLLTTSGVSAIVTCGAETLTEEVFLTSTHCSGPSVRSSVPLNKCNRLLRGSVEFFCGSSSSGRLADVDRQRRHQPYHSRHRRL
#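 Steps: dispense cruzain (1.5 nM final) in acetate buffer pH 5.5 with DTT and 0.01% Triton X-100; pin-transfer compounds; incubate 15 min RT; add Z-FR-AMC (2 uM final); read fluorescence every 30 s, using the 60 s intensity change.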
# Cruzain noTriton: blocks cruzain activity in detergent-free assay; purified cruzain, Z-FR-AMC fluorescence, no detergent; Potency, µM, usual class: inhibitors; hit rate 2.3% among 200,000; further: nearly all actives have a fitted effect of over 40% in size
#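 Purified cruzain at 1.5 nM, pre-incubated 15 min with compound at room temperature in 100 mM sodium acetate pH 5.5, 5 mM DTT, 0.00005% Triton X-100. Reaction started with 2 uM Z-FR-AMC; AMC fluorescence increase over 60 s gives rate.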
# A number is an active result; n = inactive; u = inconclusive; ! = not confirmed by another sample. The call rests on the fitted dose curve; in most records, active means well fitted curve in the direction sought with a large enough effect; inconclusive means small, poorly fitted or top-dose-only effect, or another doubt; inactive means no such curve, though single readings can be large; an effect the other way counts as inactive or inconclusive.
SMILES,Cruzain Triton,Cruzain noTriton
CCN(CC)C(=S)SSC(=S)N(CC)CC,15.8µM!,7.94µM!
CCOC(=O)C(Cc1c[nH]c2ccccc12)NC(=O)COc1ccc(Cl)cc1 (configuration not stated),n,n
CCc1nc(C)cn1S(=O)(=O)c1ccc(Cl)c(Cl)c1OC,n,n
Cc1cccc(C2(c3cccc(C)c3)OC(=O)c3ccccc32)c1,n,n
CN1CCN(Cc2nc3cccc4c3c([n+]2[O-])-c2ccccc2-4)CC1,n,n
COc1ccc(C(=O)Oc2cc(/C=N/NC(N)=S)ccc2OC)cc1,n,u
CSc1ccc(/C=N/NC(=O)COc2ccc(Br)cc2Cl)cc1,n,25.1µM
Cc1ccc(NC(=O)CCn2c(=O)oc3ccccc32)cc1,n,n
COc1ccccc1N1CCN(C(=O)Cn2cnc3onc(-c4ccc(F)cc4)c3c2=O)CC1,n,u
C=CCn1c(SCC(=O)N2CCCC2)nc2scc(-c3cccs3)c2c1=O,n,n
O=C(Nc1ccccc1)c1ccc(Nc2c([N+](=O)[O-])cc([N+](=O)[O-])c3ccccc23)cc1,n,10µM
O=C(Cn1cnc2c(cnn2-c2ccc(Cl)cc2)c1=O)NCCc1ccccc1,n,25µM
O=C(NCCCc1nc2ccccc2n1Cc1cccc(Cl)c1)C1CCCCC1,n,n
Cc1cc(Nc2sc(C(=O)c3ccc(F)cc3)c(N)c2C(=O)Nc2ccc(F)cc2)ccc1Cl,n,u
CN(C(=O)CSc1nc2ccc(NC(=O)c3ccco3)cc2s1)c1ccccc1,n,n
CC(C)CCNC(=O)CCCOc1ccccc1,n,n
COc1ccc(-c2nn(-c3ccccc3)cc2/C=N/NC(=O)c2ccc(Br)o2)cc1,n,25µM
Cc1ccc(Cl)cc1N1CCN(C(=O)c2sc3nc4n(c(=O)c3c2C)CCC4)CC1,n,n
CCOC(=O)c1c(NC(=O)C2CCCN(S(=O)(=O)c3ccccc3)C2)sc2c1CCCC2 (configuration not stated),n,u
Cc1sc2ncnc(Sc3ccccc3C(=O)Nc3ccc(Br)cc3)c2c1C,n,13µM
COc1ccc(COc2ccsc2C(=O)Nc2ccc(Cl)cc2)cc1,n,n
CN(C)C1C(=O)C(C(N)=O)=C(O)[C@@]2(O)C(=O)C3=C(O)c4c(O)ccc(Cl)c4[C@@H](O)C3C[C@@H]12 (some centres not stated),n,n
O=C(NC(=S)Nc1ccc2c(c1)C(=O)c1ccccc1C2=O)c1ccc(F)cc1,n,4µM
CC(=O)Nc1c(C)nn(-c2ccccc2)c1N1CCC(C(=O)NCc2ccc(F)cc2)CC1,n,n
O=C(O)CN1CCN(CC(=O)O)CC(=O)[O][Hg][O]C(=O)C1,n,n
SMILES,Cruzain Triton,Cruzain noTriton
CCc1ccc(NCc2cc3ccc(OC)cc3n(CC(=O)Nc3ccc(F)cc3F)c2=O)cc1,n,n
Cc1cc(C)c2c(CC(=O)Nc3ccc(S(=O)(=O)N4CCCCC4)cc3)coc2c1,n,u
Cc1cc(C(=O)CN2C(=O)NC3(CCCc4ccccc43)C2=O)c(C)n1Cc1ccccc1 (configuration not stated),n,25.1µM
CCCCOc1ccc(S(=O)(=O)NC(=O)NCc2ccc(OCCC)cc2)cc1,n,25µM
Cc1ccsc1/C=C(\C(=O)c1ccc(OC(C)C)cc1)c1nc2ccccc2o1,n,31.6µM
O=C(Nc1ccc2oc(-c3ccccc3)nc2c1)c1ccc2ccccc2c1,n,n
CN1/C(=C\C(=O)Nc2ccc(Cl)cc2)C(C)(C)c2ccccc21,n,n
CCC(CC)c1nn2c(=O)cc(COc3ccc(NC(=O)c4ccccc4Cl)cc3)nc2s1,n,n
Cc1ccc(C2C=C(c3ccc(Cl)cc3)Nc3nc(NC(=O)c4ccco4)nn32)cc1 (configuration not stated),n,n
Cc1ccc(-c2nnc3ccccc3c2C(=O)Nc2cccc(C(F)(F)F)c2)cc1,n,u
CC(C)NC(=O)c1ccc2c(c1)nc1n2CCCCC1,n,n
O=C(/C=C/c1cccc([N+](=O)[O-])c1)c1cccs1,n,n
O=c1[nH]c2cc(Br)cnc2nc1/C=C(\O)c1ccc(F)cc1,n,25.1µM
O=C(COc1ccc(Br)cc1Br)NC(=S)Nc1cccc(CO)c1,n,u
COc1ccc(-c2nn(CC(=O)Nc3ccc(Cl)c(Cl)c3)c(=O)c3ccccc23)cc1,n,7.94µM
CCOc1ccc(C(=O)CSc2nnc(N)s2)cc1,n,25µM
O=[N+]([O-])c1ccc(N2CCCC2)cc1NC(c1ccccc1)c1ccccc1,n,10µM
CCCN1C(=O)C(Cc2nc3ccccc3c(=O)n2CC)c2ccccc21 (configuration not stated),n,n
Cc1nnc(N/N=C/c2cccc(OCc3ccc(Cl)c(Cl)c3)c2)n1N,22.4µM,u
COc1ccc(CN(Cc2ccco2)c2cnc(S(C)(=O)=O)nc2C(=O)Nc2ccc(C)c(Cl)c2)cc1,n,7.94µM
O=C(COC(=O)CCSc1ccccc1)Nc1ccc(F)cc1Cl,u,n
Cc1cccc(C(=O)Nc2ccccc2OCc2cc(=O)n3ccccc3n2)c1,n,n
